{"source": "PubChem BioAssay (NCI)", "key": {"[1]": {"test": "NCI Yeast Anticancer Drug Screen. Data for the mec2-1 strain (AID 157)", "conditions": "S. cerevisiae mec2-1 strain, stronger effect = higher value", "in_short": "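Cells of the genetically defined mec2-1 yeast strain are incubated with test compound. Inhibition of growth is calculated against vehicle-treated controls.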"}, "[2]": {"test": "NCI Yeast Anticancer Drug Screen. Data for the rad14 strain (AID 159);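 also: 0% = growth of vehicle-treated control cultures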", "conditions": "S. cerevisiae rad14 strain growth inhibition, stronger effect = higher value", "in_short": "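A mutant yeast strain defective in DNA damage repair is treated with compound; inhibition of its growth is scored against untreated, vehicle-exposed cultures.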"}, "[3]": {"test": "NCI Yeast Anticancer Drug Screen. Data for the sgs1 mgt1 strain (AID 161);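 also: 0% = growth of cultures given vehicle only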", "conditions": "S. cerevisiae sgs1 mgt1 strain, stronger effect = higher value", "in_short": "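Genetically altered yeast, compound exposure, growth inhibition relative to vehicle.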"}, "[4]": {"test": "NCI Yeast Anticancer Drug Screen. Data for the CLN2oe strain (AID 163);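 also: 0% = growth of vehicle-only control cultures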", "conditions": "S. cerevisiae CLN2oe strain, stronger effect = higher value", "in_short": "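Strain altered in cell-cycle control, incubated with compound; growth compared to solvent-treated controls.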"}, "[5]": {"test": "NCI Yeast Anticancer Drug Screen. Data for the cln2 rad14 strain (AID 165);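 also: 0% = growth equal to vehicle treated cultures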", "conditions": "S. cerevisiae cln2 rad14 strain, stronger effect = higher value", "in_short": "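The screen exposed genetically defined yeast (cln2 rad14) to test compounds and scored growth inhibition relative to vehicle-treated controls.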"}, "[6]": {"test": "NCI Yeast Anticancer Drug Screen. Data for the bub3 strain (AID 167)", "conditions": "S. cerevisiae bub3 mutant strain, stronger effect = higher value", "in_short": "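Steps: expose the mutant yeast strain to compound; grow alongside vehicle-treated cultures; measure growth; express inhibition against the vehicle cultures.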"}, "[7]": {"test": "NCI Yeast Anticancer Drug Screen. Data for the wt2 strain (AID 169);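 also: 0% = growth of vehicle-treated yeast cultures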", "conditions": "S. cerevisiae wt2 strain growth inhibition, stronger effect = higher value", "in_short": "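Steps: yeast strain treated with compound; growth recorded; inhibition calculated relative to cultures given vehicle alone.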"}, "[8]": {"test": "NCI Yeast Anticancer Drug Screen. Data for the mlh1 strain (AID 171);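 also: 0% = growth of vehicle-treated control cultures of the same strain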", "conditions": "S. cerevisiae mlh1 strain growth inhibition, stronger effect = higher value", "in_short": "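Yeast screen: mutant strain plus compound, growth scored against vehicle control wells.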"}, "[9]": {"test": "NCI Yeast Anticancer Drug Screen. Data for the sgs1 strain (AID 173);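 also: 0% = growth of vehicle-only control cultures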", "conditions": "S. cerevisiae sgs1 mutant, stronger effect = higher value", "in_short": "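Inhibition of yeast growth served as the measure. The mutant strain was treated with each compound, and growth was normalised to cultures receiving vehicle alone.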"}, "[10]": {"test": "NCI Yeast Anticancer Drug Screen. Data for the mlh1 rad18 strain (AID 175)", "conditions": "S. cerevisiae mlh1 rad18 strain growth inhibition, stronger effect = higher value", "in_short": "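Compound-treated yeast growth, normalised to vehicle controls. Strain bears defined DNA repair mutations.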"}, "[11]": {"test": "NCI Yeast Anticancer Drug Screen. Data for the rad18 strain (AID 177)", "conditions": "S. cerevisiae rad18 mutant growth inhibition, stronger effect = higher value", "in_short": "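Inhibition values reflect reduced yeast growth compared with vehicle-treated controls, using a strain engineered with a DNA damage repair defect.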"}, "[12]": {"conditions": "at 5.0 µM (retest, dose inferred, filed as 0.5)"}, "[13]": {"conditions": "at 50.0 µM (retest, dose inferred, filed as 5.0)"}}, "note": "Compounds without any hit were thinned out: in the full panel of roughly 79,000, 15% have a hit. Values without a mark were called inactive. Activity calls are given as the source filed them. Rule as the data show it: active = growth inhibition above about 70%; inactive = the rest.", "data": [{"smiles": "CN1CCN(C(=O)/C=C/C(=O)c2ccccc2)CC1", "values": [{"measurement": "growth inhibition", "setting": "[1]; [12]", "value": -3, "unit": "%"}, {"measurement": "growth inhibition", "setting": "[1]; at 11.0 µM", "value": 35, "unit": "%"}, {"measurement": "growth inhibition", "setting": "[1]; at 33.0 µM", "value": 67, "unit": "%"}, {"measurement": "growth inhibition", "setting": "[1]; [13]", "value": -3, "unit": "%"}, {"measurement": "growth inhibition", "setting": "[1]; at 50.0 µM", "value": "95% (active)"}, {"measurement": "growth inhibition", "setting": "[1]; at 100.0 µM", "value": "94% (active)"}, {"measurement": "growth inhibition", "setting": "[2]; at 1.2 µM", "value": 9, "unit": "%"}, {"measurement": "growth inhibition", "setting": "[2]; at 3.7 µM", "value": 12, "unit": "%"}, {"measurement": "growth inhibition", "setting": "[2]; at 11.0 µM", "value": 20, "unit": "%"}, {"measurement": "growth inhibition", "setting": "[2]; at 33.0 µM", "value": 40, "unit": "%"}, {"measurement": "growth inhibition", "setting": "[2]; at 100.0 µM", "value": "87% (active)"}, {"measurement": "growth inhibition", "setting": "[3]; [12]", "value": 6, "unit": "%"}, {"measurement": "growth inhibition", "setting": "[3]; [13]", "value": -9, "unit": "%"}, {"measurement": "growth inhibition", "setting": "[3]; at 50.0 µM", "value": "95.5% (active)"}, {"measurement": "growth inhibition", "setting": "[4]; at 1.2 µM", "value": 3, "unit": "%"}, {"measurement": "growth inhibition", "setting": "[4]; at 3.7 µM", "value": 6, "unit": "%"}, {"measurement": "growth inhibition", "setting": "[4]; at 11.0 µM", "value": 15, "unit": "%"}, {"measurement": "growth inhibition", "setting": "[4]; at 33.0 µM", "value": 36, "unit": "%"}, {"measurement": "growth inhibition", "setting": "[4]; at 100.0 µM", "value": "76% (active)"}, {"measurement": "growth inhibition", "setting": "[5]; [12]", "value": 39, "unit": "%"}, {"measurement": "growth inhibition", "setting": "[5]; [13]", "value": -10, "unit": "%"}, {"measurement": "growth inhibition", "setting": "[5]; at 50.0 µM", "value": "72.8% (active)"}, {"measurement": "growth inhibition", "setting": "[6]; at 1.2 µM", "value": -3, "unit": "%"}, {"measurement": "growth inhibition", "setting": "[6]; at 3.7 µM", "value": 3, "unit": "%"}, {"measurement": "growth inhibition", "setting": "[6]; [12]", "value": 7, "unit": "%"}, {"measurement": "growth inhibition", "setting": "[6]; at 11.0 µM", "value": 28, "unit": "%"}, {"measurement": "growth inhibition", "setting": "[6]; at 33.0 µM", "value": "80% (active)"}, {"measurement": "growth inhibition", "setting": "[6]; [13]", "value": "91% (active)"}, {"measurement": "growth inhibition", "setting": "[6]; at 50.0 µM", "value": "82.5% (active)"}, {"measurement": "growth inhibition", "setting": "[6]; at 100.0 µM", "value": "90% (active)"}, {"measurement": "growth inhibition", "setting": "[7]; at 1.2 µM", "value": 1, "unit": "%"}, {"measurement": "growth inhibition", "setting": "[7]; at 3.7 µM", "value": 10, "unit": "%"}, {"measurement": "growth inhibition", "setting": "[7]; at 11.0 µM", "value": 36, "unit": "%"}, {"measurement": "growth inhibition", "setting": "[7]; at 33.0 µM", "value": "76% (active)"}, {"measurement": "growth inhibition", "setting": "[7]; at 100.0 µM", "value": "93% (active)"}, {"measurement": "growth inhibition", "setting": "[8]; at 1.2 µM", "value": -1, "unit": "%"}, {"measurement": "growth inhibition", "setting": "[8]; at 3.7 µM", "value": 12, "unit": "%"}, {"measurement": "growth inhibition", "setting": "[8]; at 11.0 µM", "value": 35, "unit": "%"}, {"measurement": "growth inhibition", "setting": "[8]; at 33.0 µM", "value": "85% (active)"}, {"measurement": "growth inhibition", "setting": "[8]; at 100.0 µM", "value": "96% (active)"}, {"measurement": "growth inhibition", "setting": "[9]; at 1.2 µM", "value": 5, "unit": "%"}, {"measurement": "growth inhibition", "setting": "[9]; at 3.7 µM", "value": 15, "unit": "%"}, {"measurement": "growth inhibition", "setting": "[9]; at 11.0 µM", "value": 42, "unit": "%"}, {"measurement": "growth inhibition", "setting": "[9]; at 33.0 µM", "value": "84% (active)"}, {"measurement": "growth inhibition", "setting": "[9]; at 100.0 µM", "value": "95% (active)"}, {"measurement": "growth inhibition", "setting": "[10]; [12]", "value": -5, "unit": "%"}, {"measurement": "growth inhibition", "setting": "[10]; [13]", "value": 7, "unit": "%"}, {"measurement": "growth inhibition", "setting": "[10]; at 50.0 µM", "value": "97.5% (active)"}, {"measurement": "growth inhibition", "setting": "[11]; at 1.2 µM", "value": 2, "unit": "%"}, {"measurement": "growth inhibition", "setting": "[11]; at 3.7 µM", "value": 11, "unit": "%"}, {"measurement": "growth inhibition", "setting": "[11]; at 11.0 µM", "value": 38, "unit": "%"}, {"measurement": "growth inhibition", "setting": "[11]; at 33.0 µM", "value": "84% (active)"}, {"measurement": "growth inhibition", "setting": "[11]; at 100.0 µM", "value": "95% (active)"}]}]}
